{
  "source": "ChEMBL document CHEMBL4513141",
  "about": "“CO-ADD screening of NIH (USA) - Clinical Collection” (2021)",
  "key": {"[1]": {"tested_on": "Klebsiella pneumoniae", "conditions": "Concentration 20 uM; ASSAY_TEST Inhibition of Bacterial Growth; detection method Absorption (OD600); MEDIA CAMHB; plate type 384well; NBS; CORNING #3640; time 18 hr"}, "[2]": {"tested_on": "Candida albicans", "conditions": "20 µM"}, "[3]": {"tested_on": "Cryptococcus neoformans", "conditions": "Concentration 20 uM; ASSAY_TEST Inhibition of Fungal Growth; detection method Resazurin; Absorption (OD600-OD570); plate type 384well; NBS; CORNING #3640"}},
  "note": "Potency and affinity values are given separately.",
  "data": [
    {"compound": "CCC1=C[C@H]2CN(C1)Cc1c([nH]c3ccccc13)[C@@](C(=O)OC)(c1cc3c(cc1OC)N(C)[C@H]1[C@@](O)(C(=O)OC)[C@H](OC(C)=O)[C@]4(CC)C=CCN5CC[C@]31[C@@H]54)C2.O=C(O)C(O)C(O)C(=O)O.O=C(O)C(O)C(O)C(=O)O", "values": [
      {"measurement": "Inhibition", "setting": "[1]", "value": 8.46, "unit": "%"},
      {"measurement": "Inhibition", "setting": "[2]", "value": 4.55, "unit": "%"},
      {"measurement": "Inhibition", "setting": "[3]", "value": -7.91, "unit": "%"}
    ]},
    {"compound": "CS(=O)(=O)c1ccc(C2=C(c3ccccc3)C(=O)OC2)cc1", "note": "[ROFECOXIB]", "values": [
      {"measurement": "Inhibition", "setting": "[1]", "value": 8.3, "unit": "%"},
      {"measurement": "Inhibition", "setting": "[2]", "value": 2.84, "unit": "%"},
      {"measurement": "Inhibition", "setting": "[3]", "value": -2.65, "unit": "%"}
    ]},
    {"compound": "CC(=O)CCCCn1cnc2c1c(=O)n(C)c(=O)n2C", "note": "[LOMIFYLLINE]", "values": [
      {"measurement": "Inhibition", "setting": "[1]", "value": 10.43, "unit": "%"},
      {"measurement": "Inhibition", "setting": "[2]", "value": 2.63, "unit": "%"},
      {"measurement": "Inhibition", "setting": "[3]", "value": -0.96, "unit": "%"}
    ]},
    {"compound": "C[C@H]1[C@@H](OC(=O)CCC(=O)O)O[C@@H]2O[C@@]3(C)CC[C@H]4[C@H](C)CC[C@@H]1[C@@]24OO3", "values": [
      {"measurement": "Inhibition", "setting": "[1]", "value": 13.77, "unit": "%"},
      {"measurement": "Inhibition", "setting": "[2]", "value": 26.5, "unit": "%"},
      {"measurement": "Inhibition", "setting": "[3]", "value": -1.11, "unit": "%"}
    ]},
    {"compound": "C=C1/C(=C\\C=C2/CCC[C@]3(C)[C@@H]([C@H](C)/C=C/[C@@H](O)C4CC4)CC[C@@H]23)C[C@@H](O)C[C@@H]1O", "note": "[CALCIPOTRIENE]", "values": [
      {"measurement": "Inhibition", "setting": "[1]", "value": 16.21, "unit": "%"},
      {"measurement": "Inhibition", "setting": "[2]", "value": 0.06, "unit": "%"},
      {"measurement": "Inhibition", "setting": "[3]", "value": 0.21, "unit": "%"}
    ]},
    {"compound": "O=C(O)c1cc(/N=N/c2ccc(S(=O)(=O)Nc3ccccn3)cc2)ccc1O", "note": "[SULFASALAZINE]", "values": [
      {"measurement": "Inhibition", "setting": "[1]", "value": 2.94, "unit": "%"},
      {"measurement": "Inhibition", "setting": "[2]", "value": 8.72, "unit": "%"},
      {"measurement": "Inhibition", "setting": "[3]", "value": 5.13, "unit": "%"}
    ]},
    {"compound": "CS(=O)(=O)O.Oc1ccc(C2CNCCc3c2cc(O)c(O)c3Cl)cc1", "note": "(centres undefined) [FENOLDOPAM MESYLATE]", "values": [
      {"measurement": "Inhibition", "setting": "[1]", "value": 10.68, "unit": "%"},
      {"measurement": "Inhibition", "setting": "[2]", "value": 1.85, "unit": "%"},
      {"measurement": "Inhibition", "setting": "[3]", "value": -12.04, "unit": "%"}
    ]},
    {"compound": "Cc1ccc(-c2cc(C(F)(F)F)nn2-c2ccc(S(N)(=O)=O)cc2)cc1", "note": "[CELECOXIB]", "values": [
      {"measurement": "Inhibition", "setting": "[1]", "value": 10.55, "unit": "%"},
      {"measurement": "Inhibition", "setting": "[2]", "value": 2.46, "unit": "%"},
      {"measurement": "Inhibition", "setting": "[3]", "value": 0.77, "unit": "%"}
    ]},
    {"compound": "C[C@@H]1C[C@H]2[C@@H]3C[C@H](F)C4=CC(=O)C(Cl)=C[C@]4(C)[C@@]3(F)[C@@H](O)C[C@]2(C)[C@@]1(O)C(=O)CO", "note": "[HALOMETASONE]", "values": [
      {"measurement": "Inhibition", "setting": "[1]", "value": 3.82, "unit": "%"},
      {"measurement": "Inhibition", "setting": "[2]", "value": -0.05, "unit": "%"},
      {"measurement": "Inhibition", "setting": "[3]", "value": -4.6, "unit": "%"}
    ]},
    {"compound": "Nc1ncnc2c1ncn2[C@@H]1O[C@H](CO)C[C@@H]1O.O", "values": [
      {"measurement": "Inhibition", "setting": "[1]", "value": 6, "unit": "%"},
      {"measurement": "Inhibition", "setting": "[2]", "value": 5.13, "unit": "%"},
      {"measurement": "Inhibition", "setting": "[3]", "value": -7.2, "unit": "%"}
    ]},
    {"compound": "CC(C(O)c1ccc(O)cc1)N1CCC(Cc2ccccc2)CC1.O.O=C(O)C(O)C(O)C(=O)O", "note": "(centres undefined)", "values": [
      {"measurement": "Inhibition", "setting": "[1]", "value": 15.53, "unit": "%"},
      {"measurement": "Inhibition", "setting": "[2]", "value": 2.38, "unit": "%"},
      {"measurement": "Inhibition", "setting": "[3]", "value": -4.72, "unit": "%"}
    ]},
    {"compound": "CC(O)CO.N[C@@H](C(=O)N[C@@H]1C(=O)N2C(C(=O)O)=C(CSc3c[nH]nn3)CS[C@H]12)c1ccc(O)cc1", "values": [
      {"measurement": "Inhibition", "setting": "[1]", "value": 6.28, "unit": "%"},
      {"measurement": "Inhibition", "setting": "[2]", "value": 12.3, "unit": "%"},
      {"measurement": "Inhibition", "setting": "[3]", "value": -40.25, "unit": "%"}
    ]},
    {"compound": "C[C@]12CCC(=O)C=C1CC[C@@H]1[C@@H]2[C@@H](O)C[C@@]2(C)[C@H]1CC[C@]2(O)C(=O)COC(=O)CCC(=O)O", "note": "[HYDROCORTISONE HEMISUCCINATE ANHYDROUS]", "values": [
      {"measurement": "Inhibition", "setting": "[1]", "value": -3.41, "unit": "%"},
      {"measurement": "Inhibition", "setting": "[2]", "value": 4.59, "unit": "%"},
      {"measurement": "Inhibition", "setting": "[3]", "value": 6.86, "unit": "%"}
    ]},
    {"compound": "O=C(C1CCCCC1)N1CC(=O)N2CCc3ccccc3C2C1", "note": "(centres undefined) [PRAZIQUANTEL]", "values": [
      {"measurement": "Inhibition", "setting": "[1]", "value": 12.45, "unit": "%"},
      {"measurement": "Inhibition", "setting": "[2]", "value": 5.72, "unit": "%"},
      {"measurement": "Inhibition", "setting": "[3]", "value": -0.79, "unit": "%"}
    ]},
    {"compound": "Nc1nc(Cl)nc2c1ncn2[C@@H]1O[C@H](CO)[C@@H](O)[C@H]1O", "values": [
      {"measurement": "Inhibition", "setting": "[1]", "value": 2.26, "unit": "%"},
      {"measurement": "Inhibition", "setting": "[2]", "value": 4.78, "unit": "%"},
      {"measurement": "Inhibition", "setting": "[3]", "value": 0.98, "unit": "%"}
    ]},
    {"compound": "CN1CCN(C2=Nc3ccccc3Oc3ccc(Cl)cc32)CC1.O=C(O)CCC(=O)O", "note": "[LOXAPINE SUCCINATE]", "values": [
      {"measurement": "Inhibition", "setting": "[1]", "value": 7.32, "unit": "%"},
      {"measurement": "Inhibition", "setting": "[2]", "value": 2.62, "unit": "%"},
      {"measurement": "Inhibition", "setting": "[3]", "value": -0.59, "unit": "%"}
    ]},
    {"compound": "Cc1cccc(Nc2ccccc2C(=O)O)c1C", "note": "[MEFENAMIC ACID]", "values": [
      {"measurement": "Inhibition", "setting": "[1]", "value": 12.13, "unit": "%"},
      {"measurement": "Inhibition", "setting": "[2]", "value": 7.85, "unit": "%"},
      {"measurement": "Inhibition", "setting": "[3]", "value": 2.83, "unit": "%"}
    ]},
    {"compound": "CN(C)CCCN1c2ccccc2CCc2ccc(Cl)cc21.Cl", "note": "[CLOMIPRAMINE HYDROCHLORIDE]", "values": [
      {"measurement": "Inhibition", "setting": "[1]", "value": 18.4, "unit": "%"},
      {"measurement": "Inhibition", "setting": "[2]", "value": 2.36, "unit": "%"},
      {"measurement": "Inhibition", "setting": "[3]", "value": -9.01, "unit": "%"}
    ]},
    {"compound": "C[C@H]1C[C@@H]2[C@H]([C@@H](O)C[C@@]3(C)[C@H]2CC[C@]3(O)C(=O)CO)[C@@]2(C)C=CC(=O)C=C12", "note": "[METHYLPREDNISOLONE]", "values": [
      {"measurement": "Inhibition", "setting": "[1]", "value": 20.28, "unit": "%"},
      {"measurement": "Inhibition", "setting": "[2]", "value": 2.95, "unit": "%"},
      {"measurement": "Inhibition", "setting": "[3]", "value": -7.56, "unit": "%"}
    ]},
    {"compound": "CC(C)(C)NCC(O)c1ccc(O)c(CO)c1.CC(C)(C)NCC(O)c1ccc(O)c(CO)c1.O=S(=O)(O)O", "note": "(centres undefined) [ALBUTEROL SULFATE]", "values": [
      {"measurement": "Inhibition", "setting": "[1]", "value": 17.78, "unit": "%"},
      {"measurement": "Inhibition", "setting": "[2]", "value": 3.1, "unit": "%"},
      {"measurement": "Inhibition", "setting": "[3]", "value": -3.67, "unit": "%"}
    ]},
    {"compound": "CC=CC(=O)N(CC)c1ccccc1C", "values": [
      {"measurement": "Inhibition", "setting": "[1]", "value": 0.87, "unit": "%"},
      {"measurement": "Inhibition", "setting": "[2]", "value": 0.3, "unit": "%"},
      {"measurement": "Inhibition", "setting": "[3]", "value": -7.28, "unit": "%"}
    ]},
    {"compound": "CN(C)CCOC(c1ccccc1)c1ccccc1.Cl", "note": "[DIPHENHYDRAMINE HYDROCHLORIDE]", "values": [
      {"measurement": "Inhibition", "setting": "[1]", "value": 1.03, "unit": "%"},
      {"measurement": "Inhibition", "setting": "[2]", "value": 4.49, "unit": "%"},
      {"measurement": "Inhibition", "setting": "[3]", "value": 4.12, "unit": "%"}
    ]},
    {"compound": "Cc1c(C(=O)NN2CCCCC2)nn(-c2ccc(Cl)cc2Cl)c1-c1ccc(I)cc1", "values": [
      {"measurement": "Inhibition", "setting": "[1]", "value": -0.74, "unit": "%"},
      {"measurement": "Inhibition", "setting": "[2]", "value": 7.4, "unit": "%"},
      {"measurement": "Inhibition", "setting": "[3]", "value": -5.99, "unit": "%"}
    ]}
  ]
}
